Experimental data published in publication PMC6792352, “Limited Chemical Structural Diversity Found to Modulate Thyroid Hormone Receptor in the Tox21 Chemical Library” (Environmental Health Perspectives, 2019).
Where a name gives a salt, the structure may show the parent alone.

test system: thyroid hormone receptor (endogenous TRα and TRβ); design: species or system GH3-TRE-Luc (rat pituitary); GH3-TRE-Luc luciferase reporter, antagonist mode against 1 nM T3, loss of signal, qHTS; conditions: read-out: Average AC50 (uM) GH3-TRE-Antag, antagonist mode, 1 nM T3, no GH3 cytotoxicity hit

SMILES	AC50 [µM]
COc1ccc(Cc2nccc3cc(OC)c(OC)cc23)cc1OC [Papaverine hydrochloride]	15.6
CC/C=C(\C(=O)N[C@@H]1C(=O)N2C(C(=O)OCOC(=O)C(C)(C)C)=C(COC(N)=O)CS[C@H]12)c1csc(N)n1 [Cefcapene pivoxil hydrochloride]	49.5
CC(C)(C)C(=O)OCOP(=O)(COCCn1cnc2c(N)ncnc21)OCOC(=O)C(C)(C)C [Adefovir dipivoxil]	46.6
O=c1oc2ccccc2c(O)c1Cc1c(O)c2ccccc2oc1=O [Dicumarol]	12.7
CCCN(CCC)C(=O)Cc1c(-c2ccc(Cl)cc2)nc2ccc(Cl)cn12 [Alpidem]	25.1
O=C(Nc1ccccc1-c1ccc(Cl)cc1)c1cccnc1Cl [Boscalid]	> 100
